Eight compounds from PubChem BioAssay (NCI) can be followed below.

Compounds without any hit were thinned out: in the full panel of roughly 83,000, 20% have a hit.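 How to read the values: 0–100, growth inhibition (40 = 60% inhibited); 0, no net growth; -100 to 0, cell death (-40 = 40% of starting cells died; -100 = all dead).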 A number with no mark means an inactive call. Activity calls are given as the source filed them. Rule for the calls: active = growth percent below 10; inactive = the rest.

Some test systems named below: HCT-15 colon; HT29 colon; SNB-75 CNS; SNB-19 CNS; U251 CNS; PC-3 prostate; SK-MEL-5 melanoma; UACC-62 melanoma; LOX IMVI melanoma; SK-MEL-28 melanoma; SK-MEL-2 melanoma; EKVX NSCLC; SN12C renal; UO-31 renal; TK-10 renal; ACHN renal; CAKI-1 renal; A498 renal; CCRF-CEM leukemia; MOLT-4 leukemia.
Experiment in all cases: NCI-60 one-dose screen, 48 h (100 = growth as untreated, 0 = no growth, -100 = all killed)
Holding throughout (settings): 10 µM unless noted

For `C=C1C(=O)O[C@H]2[C@H]1CC/C(COC(=O)CCSCCC(=O)OC/C1=C/CC[C@@]3(C)O[C@H]3[C@H]3OC(=O)C(=C)[C@@H]3CC1)=C\CC[C@@]1(C)O[C@@H]21`, the growth was -6.34% (active) with HCT-15 colon; -9.93% (active) with HT29 colon; 48.6% in the assay with SNB-75 CNS; 55% with SNB-19 CNS; 6.76% (active) in the assay with U251 CNS; -14.5% (active) in the assay on PC-3 prostate. Further, the growth is 54.3% in the assay on SK-MEL-5 melanoma; -67% (active) in the assay with UACC-62 melanoma; -79.3% (active) with LOX IMVI melanoma; -35.6% (active) in the assay on SK-MEL-28 melanoma; 23.8% with SK-MEL-2 melanoma; 12% with EKVX NSCLC. In addition, the growth was 0.113% (active) in the assay with SN12C renal; -49.4% (active) in the assay on UO-31 renal; -3.89% (active) in the assay on TK-10 renal; -12% (active) in the assay on ACHN renal; 4.51% (active) with CAKI-1 renal; 69.8% in the assay with A498 renal. The growth is -24.8% (active) in the assay on CCRF-CEM leukemia and -25.7% (active) in the assay with MOLT-4 leukemia.
Turning to `COc1ccc2nc3ccc(OC)cc3c(SCCCN)c2c1`, the growth with HCT-15 colon is 47.3%; in the assay on HT29 colon, 37.4%; in the assay on SNB-75 CNS, 89.3%; in the assay on SNB-19 CNS, 94.8%; in the assay with U251 CNS it was 82.7%; in the assay on PC-3 prostate it was 65.6%. Besides, the growth in the assay with SK-MEL-5 melanoma is 108%; with UACC-62 melanoma, 113%; with LOX IMVI melanoma, 63.1%; in the assay on SK-MEL-28 melanoma it was 121%; in the assay with SK-MEL-2 melanoma it was 110%; in the assay with EKVX NSCLC it was 87.1%. Moreover, the growth is 67.9% in the assay on SN12C renal; 53.3% in the assay on UO-31 renal; 114% in the assay on TK-10 renal; 43.7% in the assay with ACHN renal; 74.1% in the assay with CAKI-1 renal; 83.2% with A498 renal. The growth in the assay with CCRF-CEM leukemia is 10.5%; in the assay with MOLT-4 leukemia, -5.22% (active).
Consider `Fc1ccc2[nH]cc(-c3nonc3-c3c[nH]c4ccc(Br)cc34)c2c1`, for which the growth was 9.29% (active) with HCT-15 colon; -51.8% (active) in the assay with HT29 colon; 33.7% in the assay with SNB-75 CNS; 35.8% in the assay with SNB-19 CNS; 13.6% in the assay with U251 CNS; 26.7% with PC-3 prostate. Further, the growth with SK-MEL-5 melanoma was 49.8%; with UACC-62 melanoma, 28%; in the assay with LOX IMVI melanoma, -53.9% (active); in the assay on SK-MEL-28 melanoma, 61.8%; with SK-MEL-2 melanoma it was 27%; in the assay on EKVX NSCLC it was 19.3%. For the same compound, the growth was 47.3% in the assay on SN12C renal; 17.3% with UO-31 renal; 41.5% in the assay with TK-10 renal; 23.3% with ACHN renal; 12.4% in the assay with CAKI-1 renal; 24.9% in the assay with A498 renal. For the same compound, the growth is 26% in the assay on CCRF-CEM leukemia and 16.7% with MOLT-4 leukemia.
With `COc1ccc(Cc2cc(-c3ccccc3)nn(Cc3ccccc3)c2=O)cc1OC`, the growth in the assay with HCT-15 colon was 28.7%; with HT29 colon, 29.1%; with SNB-75 CNS it was 58.3%; in the assay on SNB-19 CNS, 46.5%; in the assay with U251 CNS, 32.7%; with PC-3 prostate, 20.8%. The growth with SK-MEL-5 melanoma was -3.54% (active); in the assay on UACC-62 melanoma it was 30.6%; with LOX IMVI melanoma, 48.4%; with SK-MEL-28 melanoma, 59.3%; with SK-MEL-2 melanoma it was 36.1%; in the assay with EKVX NSCLC, 14.4%. Moreover, the growth with SN12C renal was 20.2%; in the assay on UO-31 renal it was 14.7%; with TK-10 renal, 49.8%; in the assay on ACHN renal, 27.1%; with CAKI-1 renal it was 46.3%; in the assay on A498 renal it was -16.9% (active). Moreover, the growth in the assay with CCRF-CEM leukemia was 43%; in the assay with MOLT-4 leukemia it was 9.1% (active).
For the compound `CCN1C(=O)N(CC)C2C1NN=c1s/c(=C\c3cccc([N+](=O)[O-])c3)c(=O)n12` (stereo not given), the growth is 11.6% with HCT-15 colon; 5.6% (active) in the assay on HT29 colon; 22% in the assay with SNB-75 CNS; 31.5% in the assay on SNB-19 CNS; 13.7% with U251 CNS; 33.7% in the assay with PC-3 prostate. For the same compound, the growth with SK-MEL-5 melanoma is -5.71% (active); in the assay on UACC-62 melanoma it was 32.5%; with LOX IMVI melanoma, 16.7%; with SK-MEL-28 melanoma it was 61.4%; in the assay on SK-MEL-2 melanoma, 43.4%; in the assay on EKVX NSCLC, 50.5%. Moreover, the growth is 25.5% in the assay on SN12C renal; 41.1% in the assay with UO-31 renal; 69.6% in the assay on TK-10 renal; 32.9% in the assay with ACHN renal; 25.7% with CAKI-1 renal; 13% in the assay with A498 renal. The values for the growth in the assay on CCRF-CEM leukemia and in the assay with MOLT-4 leukemia were 10.8% and 15.6%, respectively.
In the case of `CCCCCCCCn1ccc2cc(NC(=O)CN3CCN(c4nc(C)cc(Cl)n4)CC3)ccc21`, the growth in the assay on HCT-15 colon is 77.1%; with HT29 colon, 65.3%; in the assay on SNB-75 CNS it was 87%; in the assay with SNB-19 CNS, 102%; in the assay on U251 CNS, 92.8%; with PC-3 prostate, 75.6%. Also, the growth in the assay on SK-MEL-5 melanoma was 91.1%; in the assay with UACC-62 melanoma it was 76.4%; in the assay with LOX IMVI melanoma, 99.6%; in the assay on SK-MEL-28 melanoma, 98%; with SK-MEL-2 melanoma, 122%; in the assay with EKVX NSCLC it was 93.6%. In addition, the growth in the assay on SN12C renal is 99.5%; with UO-31 renal, 58.9%; in the assay with TK-10 renal, 108%; in the assay with ACHN renal, 98.1%; in the assay with CAKI-1 renal, 87.2%; with A498 renal, 109%. Besides, the growth in the assay with CCRF-CEM leukemia is -34.6% (active); in the assay on MOLT-4 leukemia, 4.97% (active).
`O=C1Nc2ccccc2/C1=C\c1nc(-c2ccccc2F)n2ccccc12`: the growth was 42.3% in the assay on HCT-15 colon; 11.6% in the assay on HT29 colon; -68.2% (active) in the assay on SNB-75 CNS; 45.8% with SNB-19 CNS; -3.26% (active) in the assay with U251 CNS; 44.1% in the assay on PC-3 prostate. Further, the growth is 37.8% with SK-MEL-5 melanoma; 38.8% in the assay on UACC-62 melanoma; 13.6% in the assay with LOX IMVI melanoma; 69.3% with SK-MEL-28 melanoma; -6.84% (active) in the assay on SK-MEL-2 melanoma; 47.6% with EKVX NSCLC. Also, the growth with SN12C renal was 14.5%; with UO-31 renal it was -16.2% (active); in the assay on TK-10 renal, -6.87% (active); in the assay with ACHN renal, -58.5% (active); with CAKI-1 renal it was -13.9% (active); in the assay with A498 renal, -10.4% (active). For the same compound, the figures for the growth in the assay with CCRF-CEM leukemia and in the assay with MOLT-4 leukemia were 79% and 70.6%, respectively.
As for `CCCCC[C@@H]1Cc2cc(O)c(C(=O)O)c3c2[C@H](C[C@]2(OC[C@@H](CC(=O)[C@@](C)(CC)C(=O)OC)[C@@H]2C)O3)O1`, the growth with HCT-15 colon is 91.6%; in the assay on HT29 colon it was 116%; in the assay with SNB-75 CNS, 96.9%; in the assay on SNB-19 CNS it was 94.3%; in the assay on U251 CNS it was 103%; in the assay on PC-3 prostate it was 106%. In addition, the growth was 108% in the assay with SK-MEL-5 melanoma; 88.9% in the assay with UACC-62 melanoma; 103% in the assay on LOX IMVI melanoma; 118% in the assay on SK-MEL-28 melanoma; 101% with SK-MEL-2 melanoma; 113% with EKVX NSCLC. In addition, the growth is 92.4% in the assay with SN12C renal; 99.6% in the assay on UO-31 renal; 109% in the assay on TK-10 renal; 97.5% in the assay on ACHN renal; 99.9% in the assay on CAKI-1 renal; 122% in the assay with A498 renal. Besides, the growth with CCRF-CEM leukemia is 116%; in the assay with MOLT-4 leukemia it was 90.2%.
